Screening data deposited in PubChem by National Center for Advancing Translational Sciences (NCATS).
Vaccinia Venus: qHTS for Stage-Specific Inhibitors of Vaccinia Orthopoxvirus: Venus Reporter Primary qHTS. hit rate 0.46% among 330,000. Potency, µM (doses to about 36.5 µM), for the others: top-dose activity change, negative = inhibition, hits mostly inhibitors. Vaccinia virus Venus reporter expression, fluorescence; calls by dose curve; tested in A549 cells; note: potency is the fitted concentration of half-maximal effect; nearly all actives have a fitted effect of over 30% in size
Vaccinia mCherry: qHTS for Stage-Specific Inhibitors of Vaccinia Orthopoxvirus: mCherry Reporter Primary qHTS; AID 720579, 2013; Potency, µM (doses to about 36.5 µM), without a hit: at the highest dose activity change, negative = inhibition, actives largely listed as inhibitors; hit rate 0.63% among 310,000; Vaccinia virus mCherry reporter infection, fluorescence; calls by dose curve; tested in A549 cells; note: potency is the fitted concentration of half-maximal effect; nearly all actives have a fitted effect of over 35% in size
FBPA Giardia inh: qHTS Assay for Inhibitors of Fructose-1,6-bisphosphate Aldolase from Giardia Lamblia; hit rate 0.71% among 290,000; purified Giardia FBPA; A8B2U2; AID 2451, 2010; Potency, µM (highest dose often 59.6 µM), for the others: top-dose activity, negative = inhibition, actives largely listed as inhibitors; note: potency is the fitted concentration of half-maximal effect; nearly all actives have a fitted effect of over 55% in size
Target sequence (A8B2U2 whole entry, looked up): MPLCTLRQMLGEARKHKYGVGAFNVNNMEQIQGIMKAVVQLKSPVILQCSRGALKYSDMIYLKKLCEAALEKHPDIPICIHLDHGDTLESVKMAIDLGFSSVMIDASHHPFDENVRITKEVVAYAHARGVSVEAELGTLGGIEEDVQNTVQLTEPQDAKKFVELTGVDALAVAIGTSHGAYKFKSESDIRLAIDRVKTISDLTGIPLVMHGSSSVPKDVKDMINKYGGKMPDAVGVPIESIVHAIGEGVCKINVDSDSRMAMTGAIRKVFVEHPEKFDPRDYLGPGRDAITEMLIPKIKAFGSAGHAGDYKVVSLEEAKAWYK
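Giardia FBPA (40 nM reagent) was preincubated 10 min at RT with compound (up to 57.5 uM final), then substrate plus GAPDH/TPI/NAD/arsenate coupling system with diaphorase/resazurin was added; resorufin fluorescence (525/598 nm) was read after 20 min.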
FMDV inh: High Throughput Screening for Foot and Mouth Disease Virus Antivirals; FMDV antiviral cell-based qHTS; Potency, µM (titrated, usually from 57.9 µM), for inactives: top-dose activity change, negative = inhibition, actives largely listed as inhibitors; hit rate 1.2% among 410,000; calls by dose curve; tested in HEK293T cells; note: read-out not given here; potency is the fitted concentration of half-maximal effect; nearly all actives have a fitted effect of over 45% in size
HCMV antiviral: qHTS Assay for inhibitors of the human cytomegalovirus (HCMV). HFF cells, HCMV-luciferase reporter, 72 h; active compounds read low. hit rate 4.5% among 410,000. activity change, negative = inhibition, % at 57.5 µM; in the data active = activity change below about -60%; inconclusive = no clear call, values can overlap the other calls; inactive = above about -39%
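Luciferase read-out from HCMV-luciferase-infected HFFs (MOI 1 PFU/cell) 72 h post infection at 37C; compounds added after 16 h cell attachment; activity normalized between buffer-only basal and Salinomycin (10uM) inhibitor controls.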
HCV inhibitor: qHTS Assay for Inhibitors of Hepatitis C Virus (HCV) | hit rate 3.4% among 340,000 | Potency, µM (top dose mostly 41.8 µM), for inactives: at the top dose activity change, negative = inhibition, actives largely listed as inhibitors | AID 651820, 2012 | Huh7.5.1 HCVcc-Cre infection, luciferase reporter, 44 h; note: potency is the fitted concentration of half-maximal effect
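Cells (1,000/well) were plated 4 h before compound, then infected with HCVcc-Cre virus (~0.5 moi). After 44 h further culture, infection was read as luciferase luminescence following a 15 min substrate incubation at room temperature.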
Starred values were filed as active, the others as inactive; i = inactive; ? = inconclusive; nt = no result given; [ ] = remark or other dose. This is a sample that favours compounds with a hit; in the whole collection about 7.5% have one here. Unless noted, calls come from the whole dose curve; as a rule, active = well fitted curve in the direction sought with a large enough effect; inconclusive = small, poorly fitted or top-dose-only effect, or another doubt; inactive = no such curve, though single readings can be large; an effect the other way counts as inactive or inconclusive. % is set by controls: 0 for no effect and ±100 for the full control effect.

SMILES | Vaccinia Venus | Vaccinia mCherry | FBPA Giardia inh | FMDV inh | HCMV antiviral | HCV inhibitor
CCOc1ccccc1NC(=O)c1c(NCc2cccs2)sc2c1CCCCC2 | -9% | -3% | nt | 38% | ? | nt
COc1ccccc1CNC(=O)c1cccc(S(=O)(=O)N2CCCC2)c1 | -9% | -19% | nt | 12% | -10 | -17%
CC(C)(C)NNC(=S)Nc1cccc(C(F)(F)F)c1 | -7%[7.34 µM] | ? | -24% | 1% | -25 | ?
On1ccccc1=S | 5% | -1% | nt | ? | -99* | 6.3µM*
CC(C)CSc1ccccc1NC(=O)c1sc2nc(-c3ccncc3)ccc2c1N | -10% | -18% | nt | -7% | -24 | nt
Cc1ccccc1/C=N/Nc1ccnc2cc(Cl)ccc12 | ? | ? | 4% | ? | -69* | ?
O=C(NC1CCCC1)C1C(c2ccccc2)=Nc2ccccc2N1C(=O)c1ccc(C(F)(F)F)cc1 (stereo not given) | 11% | -18% | nt | 9% | -83* | nt
CCn1c2ccccc2c2cc(NC(=O)c3ccco3)ccc21 | ? | ? | -12% | nt | -69* | 3.2µM*
S=C(NCc1ccccn1)Nc1cccc(Cl)c1 | -5% | -16% | -14% | 95% | 35 | -6%
Cc1ccc(NC(=O)Nc2cccc([N+](=O)[O-])c2)nc1 | -4% | 7% | 3% | 38% | 13 | -7%
Cc1ccc(C2C(=O)N(C3CCCCCC3)CC(=O)N2CCC2=CCCCC2)cc1 (stereo not given) | -10% | -12% | nt | -15% | -63* | nt
O=C(Nc1cccc2ccccc12)c1nn(C23CC4CC(CC(C4)C2)C3)cc1[N+](=O)[O-] | nt | nt | 8% | 14% | -71* | ?
CC(C)NC(=O)NC(=O)COC(=O)c1c2c(nc3ccccc13)CCC2 | -13% | -17% | nt | 11µM* | ? | 4.5µM*
O=C(Nc1cccc(S(=O)(=O)N2CCCCC2)c1)Nc1ccc(Cl)cc1Cl | ? | -26% | -13% | ? | -100* | ?
Cc1cc(NC(=O)C2(C)CCN2C(C)C)c2ccccc2n1 (stereo not given) | -5% | 1% | nt | -18% | 11 | nt
O=C(Nc1ccccc1)N1CC[C@@]2(CCCNC2)C1 | nt | nt | 1% | 0% | nt | nt
CCN(CC)c1ccc(NC(=O)CN2C(=O)c3cccnc3Oc3ccccc32)c(C)c1 | -4% | -9% | nt | 20% | 0 | nt
Cc1ccc(Cn2c(=N)n(CC(=O)c3ccc([N+](=O)[O-])cc3)c3ccccc32)cc1 | -6% | i | -2% | ? | -92* | ?
O=C(CSc1nc(-c2cccs2)cc(C(F)(F)F)n1)NCc1ccccc1 | nt | nt | 1% | -13% | -17 | 4µM*
Cc1nn(C(C)C)c(C)c1CN1CCCC(C(=O)c2cccc(OC(C)C)c2)C1 (stereo not given) | -14% | -25% | 8% | ? | -32 | ?
Cc1cccc(C)c1NS(=O)(=O)c1ccc(NS(=O)(=O)c2ccc3c(c2)OCCO3)cc1 | -14% | -6% | nt | -13% | -23 | nt
CC(=O)C1(O)CCC2C3CC(C)C4=CC(=O)CCC4(C)C3CCC21C (stereo not given) | nt | nt | nt | nt | -16 | nt
O=S(=O)(Cc1ccc(Cl)cc1)Nc1ccc(Cl)cn1 | -1% | 3% | -5% | 3% | -101* | 18%
O=C1C2CCCN2C(c2ccccc2)N1c1ccc(F)cc1 (stereo not given) | -3% | -13% | 2% | -20% | -24 | 18%
CC(=O)Nc1ccc(NC(=O)CNC(=O)c2sc3ccccc3c2Cl)cc1 | 3% | i | nt | 6% | 41 | 13%
SMILES | Vaccinia Venus | Vaccinia mCherry | FBPA Giardia inh | FMDV inh | HCMV antiviral | HCV inhibitor
COc1ccc(/C=C2/C(=O)N(Cc3ccco3)C(=O)N(C(C)C)C2=O)cc1 | -10% | i | 9% | 11% | -12 | 9%
COc1ccc(-c2nnc(SCC(=O)c3ccc(C)o3)o2)cc1 | ? | 28µM* | 2% | -9% | -13 | ?
COC(=O)C1CCN(C(=O)/C=C/c2ccc3c(c2)OCO3)CC1 | -23% | -1% | 4% | 54% | 56 | 20%
CC(=O)N1CCN(c2ccc(N)cc2)CC1 | nt | nt | nt | -12% | -74* | nt
Cc1oc2ccc(O)c(CN(C)Cc3ccccc3)c2c1C(=O)Nc1cccc(C(F)(F)F)c1 | ? | -9% | nt | ? | -79* | nt
CCC1CCCCN1C(=O)CSc1n[nH]c(-c2ccccc2)n1 (stereo not given) | -10% | -9% | nt | 15% | 53 | nt
COc1ccc(CNCCC(c2ccc(F)cc2)c2ccc(OC)cc2)cc1 (stereo not given) | ? | ? | 3% | -10% | -22 | ?
CC1=CC(=O)C(C(C)C)=C/C1=C(\c1cc(C(C)C)c(OP(=O)(O)O)cc1C)c1ccccc1C(=O)O | ? | -21% | 7% | -2% | -98* | ?
NC(=O)C1CN(C(=O)c2cccc(S(=O)(=O)N3CCc4ccccc43)c2)c2ccccc2O1 (stereo not given) | nt | nt | nt | -10% | -105* | -18%
Cc1noc2ncnc(N3CCCC(C(=O)NC(C)C)C3)c12 (stereo not given) | -13% | -16% | nt | -16% | -5 | nt
Cc1cc(O)c(C(c2ccccc2)N2CCC(C)CC2)c(=O)n1Cc1ccco1 (stereo not given) | -6% | -2% | nt | -14% | 5 | nt
COc1ccc(-n2c(=O)c3c4c(sc3n(Cc3cc(C)ccc3C)c2=O)CN(C(C)=O)CC4)c(OC)c1 | -19% | ? | nt | -10% | -27 | nt
Cc1cc2oc(=O)cc(CN3CCCCC3C)c2cc1C(C)C (stereo not given) | 6% | 4% | -14% | -28% | -35 | 13µM*
CC(=O)c1ccc(S(=O)(=O)N2CCN(CC(=O)NC(=O)NC3CCCCC3)CC2)cc1 | -15% | -13% | nt | -22% | 0 | ?
Cc1ccc(NC(=O)Cn2c(O)c(N=NC(N)=S)c3ccccc32)cc1 | 0.28µM* | ? | -8% | -24% | -17 | ?
CCCN(CCC)S(=O)(=O)c1ccc(C(=O)N2CCC(=O)c3ccccc32)cc1 | -14% | nt | -1% | -26% | -60* | -12%
CC(=O)Nc1ccc(NC(=O)CCCn2cnc3ccccc3c2=O)cc1 | nt | nt | -2% | -8% | 52 | 13%
COc1cc(OC)cc(C(=O)NNC(=O)c2ccccc2Br)c1 | -9% | -13% | 3% | -5% | -16 | 10%
Cc1cc(Br)cn2c(Cc3ccsc3)c(C(C)(C)C)nc12 | 5% | 5% | nt | 0% | 2 | nt
N#Cc1ccc(C(=O)Nc2cc(-c3ccccc3)nn2-c2ccccc2)cc1 | -16% | -12% | nt | -22% | -8 | 10µM*
